# According to PubChem BioAssay (Tox21):
# Inconclusive results are not listed. Unmarked numbers belong to inactive results. The source made the active and inactive calls. Unless noted, calls follow the shape of the dose curve; as a rule, active = well fitted cell-killing curve with a large enough effect in the repeat runs; inconclusive = weak or mixed curves, or effect the other way; inactive = flat fitted curve, though single readings scatter.
# Tested on: not listed separately
# Assay: qHTS assay to identify small molecule that activate the aryl hydrocarbon receptor (AhR) signaling pathway - cell viability counter screen (AID 743086); also: nearly all actives have a fitted effect of over 45% in size; also: potency is read from the fitted curve at half-maximal effect;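 as to viability change, negative = cytotoxic: HepG2 liver cells carrying the AhR DRE luciferase reporter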
# Conditions: HepG2-AhR-luc viability, CellTiter-Fluor, 24 h; series mostly up to 70.3 µM; viability change, negative = cytotoxic: at the top concentration
# In short: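 HepG2-AhR-luc (HG2L7.5c1) cells, 4000/well, were preincubated 5 h at 37C, exposed to compound in qHTS format for 24 hr at 37C, then given CellTiter-Fluor for 30 min; viability was read as fluorescence in the reporter wells.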
# % is scaled to controls: 0 for no effect and ±100 for the full control effect.
Structure (SMILES),"viability change, negative = cytotoxic",Potency
C[Si]1(C)N[Si](C)(C)N[Si](C)(C)N1,7.76%,–
O=C(COCCOCCOCC(=O)Nc1c(I)cc(I)c(C(=O)O)c1I)Nc1c(I)cc(I)c(C(=O)O)c1I,6.97%,–
C[C@H]1O[C@H](O[C@H]2[C@H](O)[C@@H](O)[C@@H](O[C@H]3[C@H](O)[C@@H](O)[C@H](O)O[C@@H]3CO)O[C@@H]2CO)[C@H](O)[C@@H](O)[C@@H]1N[C@H]1C=C(CO)[C@@H](O)[C@H](O)[C@H]1O,-1.22%,–
CCCCCC1CCCC(=O)O1 (stereo unspecified),8.22%,–
Nc1cc(Cl)cc(S(=O)(=O)O)c1O,-14.3% [at 95 µM],–
Cc1oc(=O)oc1CN1CCN(c2cc3c(cc2F)c(=O)c(C(=O)O)c2n3C(C)S2)CC1 (stereo unspecified),4.97%,–
COC(OC)C(C)c1ccccc1 (stereo unspecified),-0.154%,–
CCNC(=O)/C=C/c1cccc(Br)c1,0.18%,–
N#CCCOCCOCCC#N,-0.425%,–
Nc1ccc(S(=O)(=O)NC(=O)c2ccccc2)cc1,-1.49% [at 32.5 µM],–
CCCOC(=O)CCCCC(=O)OCCC,3.13%,–
COc1cc(C=O)ccc1OC(=O)C(C)C,11.2%,–
CCC(O)C(C)(C)C (stereo unspecified),-1.92% [at 95 µM],–
O=C(O)c1c(Cl)ccc(Cl)c1Cl,0.749%,–
CC(C)CCC(=O)CCC(C)C,10.9%,–
Cc1cc(O)c2c(c1)C(=O)c1cccc(O)c1C2=O,-7.3%,–
O=[Si]=O,-2.47%,–
CCC(=O)OCCC(C)CCC=C(C)C (stereo unspecified),5.94%,–
C=CCOc1c(Br)cc(Br)cc1Br,8.24%,–

Structure (SMILES),"viability change, negative = cytotoxic",Potency
C=CCOc1c(Br)cc(C(C)(C)c2cc(Br)c(OCC=C)c(Br)c2)cc1Br,8.74%,–
COc1cc2c3cc1Oc1cc(ccc1O)C[C@@H]1c4c(cc(OC)c(O)c4Oc4ccc(cc4)C[C@@H]3N(C)CC2)CC[N+]1(C)C,4.44%,–
Cc1ccccc1N1CCN(CCc2nnc3n2CCCC3)CC1,-1.09%,–
NS(=O)(=O)c1cc2c(cc1Cl)NC(CC1CCCC1)NS2(=O)=O (stereo unspecified),6.18% [at 32.5 µM],–
CC(=O)c1ccc(OCC(=O)N2CCCCC2)cc1,2.77%,–
O=S(=O)(O)CCO,-2.84% [at 95 µM],–
CNCc1ccccc1,-6.29%,–
CN=C(NC#N)NCCSCc1csc(N=C(N)N)n1,10.8%,–
C=C[Si](C)(C)O[Si](C)(C)C=C,-7.57%,–
COc1ccc(N=Nc2cc(C)c(N=Nc3ccc(S(=O)(=O)O)cc3)cc2OC)cc1,–,48.6 µM (active)
O=C1OC(=O)c2ccccc21,0.688%,–
CC(=O)OC(C)c1ccccc1 (stereo unspecified),0.893%,–
O=S1(=O)CCCC1,-0.207% [at 95 µM],–
Cc1cccc(C(=O)O)c1[N+](=O)[O-],-1.53%,–
NC(=O)C1(N2CCCCC2)CCN(CCCC(=O)c2ccc(F)cc2)CC1,-17.7%,–
O=C(/C=C/c1ccccc1)NCCO,12.8%,–
O=C(O)Cc1cccc(-c2cc(CCCCCCc3ccc(O[C@H]4O[C@H](CO)[C@@H](O)[C@H](O)[C@@H]4O)c(-c4cccc(CC(=O)O)c4)c3)ccc2O[C@H]2O[C@H](CO)[C@@H](O)[C@H](O)[C@@H]2O)c1,2.88%,–
O=C(Oc1ccccc1C(=O)O)c1ccccc1O,-18.7%,–
CN[C@@H]1[C@H](O)[C@H](NC)[C@H]2O[C@@]3(O)C(=O)C[C@@H](C)O[C@H]3O[C@@H]2[C@H]1O,3.1% [at 32.5 µM],–

# Biological target: Peroxisome proliferator-activated receptor gamma (Homo sapiens) (UniProt P37231)
# Sequence (P37231 whole entry, looked up): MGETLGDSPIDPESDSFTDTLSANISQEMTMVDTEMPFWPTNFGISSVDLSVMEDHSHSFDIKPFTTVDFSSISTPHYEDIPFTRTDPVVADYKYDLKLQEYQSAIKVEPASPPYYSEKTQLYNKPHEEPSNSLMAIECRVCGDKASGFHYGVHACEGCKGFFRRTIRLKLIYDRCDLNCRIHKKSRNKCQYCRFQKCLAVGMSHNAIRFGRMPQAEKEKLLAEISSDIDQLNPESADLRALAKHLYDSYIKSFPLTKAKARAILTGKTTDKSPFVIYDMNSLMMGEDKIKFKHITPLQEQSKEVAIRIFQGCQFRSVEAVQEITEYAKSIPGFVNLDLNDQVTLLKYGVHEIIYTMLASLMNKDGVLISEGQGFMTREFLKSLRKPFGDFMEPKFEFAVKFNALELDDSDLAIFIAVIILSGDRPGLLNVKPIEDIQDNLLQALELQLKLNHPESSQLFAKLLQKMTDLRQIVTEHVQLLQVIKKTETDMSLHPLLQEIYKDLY
# Assay: qHTS assay to identify small molecule agonists of the peroxisome proliferator-activated receptor gamma (PPARg) signaling pathway (AID 743094; active = well fitted activation curve with a large enough effect in the signal ratio in the repeat runs, not every such curve was filed as active; the % refers to the signal ratio)
# Conditions: HEK293H PPARg-UAS-bla, beta-lactamase FRET ratio, 17 h; series mostly up to 57 µM; activation: at the top concentration
# In short: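 Cell-based bla reporter, HEK293H background, PPARg-driven UAS. Pre-incubation 5 h, 37C, 5% CO2. Compound 17 h, 37C. Substrate 1 h RT; fluorescence.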
row,Structure (SMILES),activation
1,C[Si]1(C)N[Si](C)(C)N[Si](C)(C)N1,0.124%
2,O=C(COCCOCCOCC(=O)Nc1c(I)cc(I)c(C(=O)O)c1I)Nc1c(I)cc(I)c(C(=O)O)c1I,3.64%
3,C[C@H]1O[C@H](O[C@H]2[C@H](O)[C@@H](O)[C@@H](O[C@H]3[C@H](O)[C@@H](O)[C@H](O)O[C@@H]3CO)O[C@@H]2CO)[C@H](O)[C@@H](O)[C@@H]1N[C@H]1C=C(CO)[C@@H](O)[C@H](O)[C@H]1O,-0.644%
4,CCCCCC1CCCC(=O)O1 (stereo unspecified),-1.28%
5,Nc1cc(Cl)cc(S(=O)(=O)O)c1O,-8.75% [at 78.9 µM]
6,Cc1oc(=O)oc1CN1CCN(c2cc3c(cc2F)c(=O)c(C(=O)O)c2n3C(C)S2)CC1 (stereo unspecified),-0.394%
7,COC(OC)C(C)c1ccccc1 (stereo unspecified),0.635%
8,CCNC(=O)/C=C/c1cccc(Br)c1,1.1%
9,N#CCCOCCOCCC#N,5.27%
10,Nc1ccc(S(=O)(=O)NC(=O)c2ccccc2)cc1,-1.37% [at 26.2 µM]
11,CCCOC(=O)CCCCC(=O)OCCC,2.09%
12,COc1cc(C=O)ccc1OC(=O)C(C)C,2.31%
13,CCC(O)C(C)(C)C (stereo unspecified),2.83% [at 78.9 µM]
14,O=C(O)c1c(Cl)ccc(Cl)c1Cl,5.58%
15,CC(C)CCC(=O)CCC(C)C,2.5%
16,Cc1cc(O)c2c(c1)C(=O)c1cccc(O)c1C2=O,-6.92%
17,O=[Si]=O,-3.36%
18,CCC(=O)OCCC(C)CCC=C(C)C (stereo unspecified),3.76%
19,C=CCOc1c(Br)cc(Br)cc1Br,2.73%

row,Structure (SMILES),activation
1,C=CCOc1c(Br)cc(C(C)(C)c2cc(Br)c(OCC=C)c(Br)c2)cc1Br,-3.5%
2,COc1cc2c3cc1Oc1cc(ccc1O)C[C@@H]1c4c(cc(OC)c(O)c4Oc4ccc(cc4)C[C@@H]3N(C)CC2)CC[N+]1(C)C,-1.35%
3,Cc1ccccc1N1CCN(CCc2nnc3n2CCCC3)CC1,-0.621%
4,NS(=O)(=O)c1cc2c(cc1Cl)NC(CC1CCCC1)NS2(=O)=O (stereo unspecified),-2.46% [at 26.2 µM]
5,CC(=O)c1ccc(OCC(=O)N2CCCCC2)cc1,0.0248%
6,O=S(=O)(O)CCO,2.52% [at 78.9 µM]
7,CNCc1ccccc1,0.436%
8,CN=C(NC#N)NCCSCc1csc(N=C(N)N)n1,-3.01%
9,C=C[Si](C)(C)O[Si](C)(C)C=C,-6.26%
10,COc1ccc(N=Nc2cc(C)c(N=Nc3ccc(S(=O)(=O)O)cc3)cc2OC)cc1,-0.0543%
11,O=C1OC(=O)c2ccccc21,-2.66%
12,CC(=O)OC(C)c1ccccc1 (stereo unspecified),0.94%
13,O=S1(=O)CCCC1,0.562% [at 78.9 µM]
14,Cc1cccc(C(=O)O)c1[N+](=O)[O-],1.12%
15,NC(=O)C1(N2CCCCC2)CCN(CCCC(=O)c2ccc(F)cc2)CC1,-7.8%
16,O=C(/C=C/c1ccccc1)NCCO,3.89%
17,O=C(O)Cc1cccc(-c2cc(CCCCCCc3ccc(O[C@H]4O[C@H](CO)[C@@H](O)[C@H](O)[C@@H]4O)c(-c4cccc(CC(=O)O)c4)c3)ccc2O[C@H]2O[C@H](CO)[C@@H](O)[C@H](O)[C@@H]2O)c1,0.372%
18,O=C(Oc1ccccc1C(=O)O)c1ccccc1O,1.02%
19,CN[C@@H]1[C@H](O)[C@H](NC)[C@H]2O[C@@]3(O)C(=O)C[C@@H](C)O[C@H]3O[C@@H]2[C@H]1O,-1.64% [at 26.2 µM]
